According to the supplement of paper PMC3545927:
This is one part of the list. No count for the full screen is at hand.

Target: furin, P09958
Assay: furin cleavage Z-score vs untreated control; higher = more cleavage, active = 3.5 or more, inactive = 1 or less, 8 variable residues between constant flanks
Experimental: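 Multiplexed peptide-cDNA fusion cleavage assay. 8-mer variable peptides flanked by constant Cys-Ala (N-term) and Ala-Gly-Asn-Ala-Ser-Ala-Ser-Ala (C-term) and conjugated to a cDNA oligonucleotide were bead-immobilised via the N-terminus. They were treated with purified furin at a 1:10 enzyme:substrate ratio in 50 mM HEPES pH 7.5, 1 mM CaCl2, 100 mM NaCl for 7.5, 15 or 30 min. Released cDNA was counted by next-generation sequencing, and log counts versus no-furin controls were lowess-adjusted and converted to robust Z-scores.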

Sequence of furin, P09958 (P09958 whole entry): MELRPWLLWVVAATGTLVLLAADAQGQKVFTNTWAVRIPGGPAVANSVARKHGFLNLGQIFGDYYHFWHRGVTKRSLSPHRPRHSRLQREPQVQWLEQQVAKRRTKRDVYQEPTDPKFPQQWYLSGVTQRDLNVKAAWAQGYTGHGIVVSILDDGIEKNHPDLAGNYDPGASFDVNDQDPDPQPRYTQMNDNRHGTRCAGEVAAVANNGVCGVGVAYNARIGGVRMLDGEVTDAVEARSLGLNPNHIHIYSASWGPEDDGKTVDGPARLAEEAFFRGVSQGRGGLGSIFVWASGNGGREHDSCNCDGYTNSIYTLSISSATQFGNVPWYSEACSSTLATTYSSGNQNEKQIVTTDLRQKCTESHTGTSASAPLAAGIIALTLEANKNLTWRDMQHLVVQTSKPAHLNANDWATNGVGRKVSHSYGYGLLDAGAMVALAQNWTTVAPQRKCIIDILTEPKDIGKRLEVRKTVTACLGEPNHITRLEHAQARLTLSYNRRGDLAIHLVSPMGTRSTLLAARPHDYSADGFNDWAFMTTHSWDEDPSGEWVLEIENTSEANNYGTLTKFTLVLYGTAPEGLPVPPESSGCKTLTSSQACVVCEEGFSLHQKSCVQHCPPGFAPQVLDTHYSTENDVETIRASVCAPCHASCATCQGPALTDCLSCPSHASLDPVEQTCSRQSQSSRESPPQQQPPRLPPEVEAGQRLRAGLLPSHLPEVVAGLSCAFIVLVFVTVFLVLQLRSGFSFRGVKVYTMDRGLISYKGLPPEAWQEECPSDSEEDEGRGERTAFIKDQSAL

Sequence | furin cleavage Z-score (7.5 min) | furin cleavage Z-score (15 min) | furin cleavage Z-score (30 min)
CAMVVTSTWVAGNASASA [HC2146] | -1.12 (inactive) | -1.84 (inactive) | -2.22 (inactive)
CAIGTVLDQAAGNASASA [HC825] | -1.51 (inactive) | -1.57 (inactive) | -0.129 (inactive)
CARQKRDPAFAGNASASA [FS-2289] | 2.9 | 3.65 (active) | 5.36 (active)
CARSKRRWVIAGNASASA [FS-2812] | -0.553 (inactive) | -0.688 (inactive) | 0.146 (inactive)
CARHKRQSGVAGNASASA [FS-2211] | 5.97 (active) | 7.29 (active) | 6.66 (active)
CARQKRDWIWAGNASASA [FS-2751] | 3.51 (active) | 5.26 (active) | 8.38 (active)
CARHKRLSYQAGNASASA [FS-3255] | -1.36 (inactive) | -0.609 (inactive) | 1.23
CARQKRGWMWAGNASASA [FS-2169] | -0.547 (inactive) | 2.65 | 3
CARQKKGVVPAGNASASA [FS-2749] | 0.952 (inactive) | -0.837 (inactive) | -1.72 (inactive)
CARRKRDWVIAGNASASA [FS-2778] | 3.18 | 5.46 (active) | 8.57 (active)
CARRCRASGVAGNASASA [HC1509] | -1.17 (inactive) | -0.493 (inactive) | -0.69 (inactive)
CACLEVVTSTAGNASASA [HC2280] | -1.07 (inactive) | -0.98 (inactive) | 0.458 (inactive)
CAARLLARGGAGNASASA [HC1625] | -1.06 (inactive) | -1.7 (inactive) | -0.871 (inactive)
CAQTASRQAEAGNASASA [HC1029] | 1.23 | 0.0169 (inactive) | -0.455 (inactive)
CAGVRTITTGAGNASASA [HC801] | 0.457 (inactive) | -0.157 (inactive) | -1.39 (inactive)
CASTPCSIHLAGNASASA [HC2524] | -0.158 (inactive) | 0.385 (inactive) | 1.12
CATAPCSGSWAGNASASA [HC1843] | -0.496 (inactive) | -0.615 (inactive) | -1.22 (inactive)
CARQKRFVLSAGNASASA [FU6] | 5.85 (active) | 4.21 (active) | 6.95 (active)
CARHERDAGVAGNASASA [FS-1822] | 0.322 (inactive) | 0.612 (inactive) | -0.236 (inactive)
CARQKRDTTHAGNASASA [FS-2750] | 12.5 (active) | 13.1 (active) | 9.68 (active)
CARQKRFVLSAGNASASA [FS-2444] | 4.98 (active) | 5.66 (active) | 7.27 (active)
CARQKRLFCRAGNASASA [FS-2755] | -1.26 (inactive) | 0.165 (inactive) | 0.958 (inactive)

Sequence | furin cleavage Z-score (7.5 min) | furin cleavage Z-score (15 min) | furin cleavage Z-score (30 min)
CARQKRDWVIAGNASASA [FS-2586] | 2.07 | 4.34 (active) | 6.74 (active)
CARHKRDWVVAGNASASA [FS-2677] | 4.03 (active) | 1.73 | 8.28 (active)
CARYSRGVLSAGNASASA [FS-2113] | 0.374 (inactive) | 0.104 (inactive) | 0.696 (inactive)
CALSGWFTAGAGNASASA [HC1644] | -0.277 (inactive) | -0.506 (inactive) | -1.36 (inactive)
CAFLVGQLFTAGNASASA [HC303] | -0.568 (inactive) | -0.266 (inactive) | 0.343 (inactive)
CASGDVVVVAAGNASASA [HC875] | -0.568 (inactive) | -1.7 (inactive) | 1.07
CAMEECSYHLAGNASASA [HC1729] | -0.21 (inactive) | -0.538 (inactive) | -0.509 (inactive)
CAAPRSSMSNAGNASASA [TR10] | -0.848 (inactive) | -0.0583 (inactive) | -0.668 (inactive)
CARQKRDANSAGNASASA [FS-2506] | 10.9 (active) | 12 (active) | 11.1 (active)
CARQKKADEPAGNASASA [FS-3033] | -0.414 (inactive) | 0.374 (inactive) | -1.07 (inactive)
CACQDHLEFWAGNASASA [HC936] | -1.02 (inactive) | -2.52 (inactive) | -2.85 (inactive)
CAKDGRRRKSAGNASASA [FS-446] | 0.703 (inactive) | 2.31 | 0.747 (inactive)
CAGVGRVLRSAGNASASA [FS-129] | 7 (active) | 7.17 (active) | 7.2 (active)
CAKPRRRRKSAGNASASA [FS-1020] | 5.69 (active) | 7.66 (active) | 7.17 (active)
CAKPRRILRSAGNASASA [FS-1019] | 6.74 (active) | 4.42 (active) | 5.71 (active)
CASALYVGDLAGNASASA [HC297] | -0.151 (inactive) | -0.752 (inactive) | -0.26 (inactive)
CAFKHRRARFAGNASASA [FS-767] | 5.47 (active) | 8.44 (active) | 8.1 (active)
CAARQRRARFAGNASASA [FS-1186] | 7.96 (active) | 10.3 (active) | 9.01 (active)
CALKGRPARFAGNASASA [FS-1135] | 1.12 | 3.63 (active) | 3.8 (active)
CADSSRPARFAGNASASA [FS-987] | 0.601 (inactive) | 2.61 | 1.35
CAMTHRWNRFAGNASASA [FS-1545] | -0.191 (inactive) | 1.1 | -0.35 (inactive)
CAVEGERGFFAGNASASA [EK8] | -1.92 (inactive) | -1.33 (inactive) | -1.12 (inactive)
